Experimental data reported in the supplement of paper PMC8183993.
Counter-ions that a name gives are not always drawn. ± gives the standard deviation of the averaged measurements. Whole data set: some 3,100 compounds, median “mean cytoplasmic OPP incorporation (global translation) relative to DMSO” near 100, cut for the lowest 2% near 56. Shown is part of a subset that was picked to be rich in the lowest values.

Each molecule was assayed on U2OS (assay: mean cytoplasmic OPP incorporation (global translation) relative to DMSO (% of DMSO); higher = more protein synthesis). Settings: 10 µM; 24 h.
Protocol: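 Primary image-based screen in U2OS cells: compounds at 10 uM for 24 h, then a 1 h o-propargyl-puromycin (OPP) pulse, click labelling, and high-throughput microscopy. Mean cytoplasmic OPP intensity and nuclei count were normalised to DMSO wells within each plate (DMSO = 100) and averaged over triplicate plates.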

Row | SMILES | mean cytoplasmic OPP incorporation
1 | O=C(O)Cc1nn(Cc2ccc(Br)cc2F)c(=O)c2ccccc12 [Statil] | 98.2
2 | Nc1ccccc1NC(=O)c1ccc(CNC(=O)OCc2cccnc2)cc1 [Entinostat (MS-275, SNDX-275)] | 23.5
3 | Cc1ccc(NC(=O)c2ccc(CN3CCN(C)CC3)cc2)cc1Nc1nccc(-c2cccnc2)n1 [Imatinib Mesylate] | 130
4 | Cc1ccc(NC(=O)c2ccc(CN3CCN(C)CC3)cc2)cc1Nc1nccc(-c2cccnc2)n1 [Imatinib] | 120
5 | Nc1ccccc1NC(=O)c1ccc(CNc2nccc(-c3cccnc3)n2)cc1 [Mocetinostat (MGCD0103)] | 35.5
6 | Cc1ccc(NC(=O)c2ccc(CN3CCN(C)CC3)cc2)cc1Nc1nccc(-c2cccnc2)n1 [Imatinib (STI571)] | 124
7 | COc1ccc(C(=O)NCc2cccnc2)cc1C(=O)NCc1cccnc1 [Picotamide monohydrate] | 98.8
8 | Cc1cc(NC(=O)c2cccc(NC(=O)/C=C/CN(C)C)c2)ccc1Nc1nccc(-c2cccnc2)n1 | 96.1
9 | Cc1ccc(NC(=O)c2ccc(CN3CCN(C)CC3)cc2)cc1Nc1nccc(-c2cccnc2)n1 [Imatinib mesylate] | 121 ± 11
10 | CC(=O)Nc1ccc(C(=O)Nc2ccccc2N)cc1 | 57.3 ± 33
11 | O=c1nc2ccccc2c2n1CC(CN1CCN(c3ccccc3)CC1)N2 (stereo unspecified) | 101
12 | O=C(O)c1ccccc1Nc1cccc2c1C(=O)c1cccc(Nc3ccccc3C(=O)O)c1C2=O | 113
13 | O=C(Cc1ccccc1)Nc1nc2ccc(Cl)cc2c2nc(-c3ccco3)nn12 | 104
14 | CC(C)CC(NC(=O)OCC1c2ccccc2-c2ccccc21)C(=O)O (stereo unspecified) | 109
15 | Brc1ccc(C2CN3CCSC3=N2)cc1 [L-p-Bromotetramisole oxalate] | 94.5
16 | CCOC(=O)C=Cc1ccc(O)c(OC)c1 [Ferulic acid ethylester] | 103
17 | COCC[n+]1c2c(n(Cc3cnccn3)c1C)C(=O)c1ccccc1C2=O | 35
18 | CC(C)NCC(O)COc1ccccc1-n1cccc1 (stereo unspecified) [Isamoltane hemifumarate] | 94.6
19 | Nc1c(O)cc(O)cc1C=Cc1ccc(O)cc1 [Aminoresveratrol sulfate] | 100
20 | CCC(=O)NC1CCc2cccc(OC)c2C1 (stereo unspecified) | 101
21 | O=S1(=O)c2cccc3cccc(c23)N1CCCN1CCN(c2ccc(F)cc2)CC1 [Fananserin] | 103
22 | CCCOC(=O)c1cc(O)c(O)c(O)c1 [N-Propyl gallate] | 123
23 | COc1ccc(-c2nc(N3CCOCC3)c3sc(CN(C)c4ncc(C(=O)NO)cn4)cc3n2)cn1 | 86.6
24 | Cc1c(CN2CCN(C(=O)[C@H](C)O)CC2)sc2c(N3CCOCC3)nc(-c3cnc(N)nc3)nc12 [Apitolisib (GDC-0980, RG7422)] | 50.7
25 | CS(=O)(=O)N1CCN(Cc2cc3nc(-c4cccc5[nH]ncc45)nc(N4CCOCC4)c3s2)CC1 [Pictilisib (GDC-0941)] | 73.8
26 | Cc1cc(Cc2cc(C)cc(C(C)(C)C)c2O)c(O)c(C(C)(C)C)c1 | 103

Row | SMILES | mean cytoplasmic OPP incorporation
27 | CC1(C)OC2=C(C(=O)c3ccccc3C2=O)[C@H](NCc2ccccc2)[C@@H]1O | 38.9
28 | CC1(C)S[C@@H]2[C@H](NC(=O)Cc3ccccc3)C(=O)N2[C@H]1C(=O)O [Benzylpenicillin sodium] | 80.8
29 | Cc1cc(C(=O)NNCc2ccccc2)no1 [Isocarboxazid] | 106
30 | CC1(C)S[C@@H]2[C@H](NC(=O)Cc3ccccc3)C(=O)N2[C@H]1C(=O)O [Benzathine benzylpenicillin] | 104
31 | CC(C)Oc1ccc(-c2c[nH]cc2CN(C)CCN)cc1 | 100
32 | CC(CCCCC(=O)Nc1ccc(C(F)(F)F)cc1)NCCc1cnc[nH]1 (stereo unspecified) [HTMT dimaleate] | 100
33 | CC1(C)Oc2ccc(C#N)cc2[C@H](N2CCCC2=O)[C@H]1O [Cromakalim] | 98.1
34 | FC(F)(F)c1cc(COC2CCCNC2c2ccccc2)cc(C(F)(F)F)c1 [L-733,060 hydrochloride] | 108
35 | CCC(C)[C@H](NS(=O)(=O)c1cccc2ccccc12)C(=O)N[C@H](C=O)Cc1c[nH]c2ccccc12 (stereo partly specified) | 102
36 | COc1ccc2cc3[n+](cc2c1OC)CCc1cc2c(cc1-3)OCO2 [Berberine HCl] | 106
37 | C[n+]1cc2c3c(ccc2c2ccc4cc5c(cc4c21)OCO5)OCO3 [Sanguinarine chloride] | 42.4
38 | O=c1[nH]c2cc(Cl)ccc2c(O)c1-c1cccc(Oc2ccccc2)c1 | 103
39 | O=C1NC(=O)c2c1c(-c1ccccc1)cc1[nH]c3ccc(O)cc3c21 | 51.8
40 | CS(=O)(=O)CCNCc1nc(-c2ccc3ncnc(Nc4ccc(OCc5cccc(F)c5)c(Cl)c4)c3c2)cs1 | 102
41 | N#Cc1cc2c(OCC(O)CN3CCN(C(c4ccccc4)c4ccccc4)CC3)cccc2[nH]1 (stereo unspecified) | 107
42 | CCN(CCO)CCCC(C)Nc1ccnc2cc(Cl)ccc12 (stereo unspecified) [Hydroxychloroquine sulfate] | 102
43 | CCN(CCO)CCCC(C)Nc1ccnc2cc(Cl)ccc12 (stereo unspecified) [Hydroxychloroquine] | 93
44 | CCN(CC)CCCC(C)Nc1c2ccc(Cl)cc2nc2ccc(OC)cc12 (stereo unspecified) [Quinacrine dihydrochloride dihydrate] | 29.5
45 | CCN(CC)CCCC(C)Nc1ccnc2cc(Cl)ccc12 (stereo unspecified) [Chloroquine diphosphate] | 105
46 | CCN(CC)CCCC(C)Nc1ccnc2cc(Cl)ccc12 (stereo unspecified) [Chloroquine] | 107
47 | O=C(CCCCCCC(=O)NO)NO [Suberoyl bis-hydroxamic acid] | 88.4
48 | C[C@H](CCC(=O)NCC(=O)O)[C@H]1CC[C@H]2[C@@H]3CC[C@@H]4C[C@H](O)CC[C@]4(C)[C@H]3C[C@H](O)[C@]12C [Glycodeoxycholic acid] | 102
49 | Nc1ccc(-c2ccc3ncc4ccc(=O)n(-c5cccc(C(F)(F)F)c5)c4c3c2)cn1 [Torin 2] | 67.6 ± 3.6
50 | CCC(=O)N1CCN(c2ccc(-n3c(=O)ccc4cnc5ccc(-c6cnc7ccccc7c6)cc5c43)cc2C(F)(F)F)CC1 [Torin 1] | 73
51 | COc1ccc(-c2ccc3ncc4c(c3c2)n(-c2ccc(N3CCNCC3)c(C(F)(F)F)c2)c(=O)n4C)cn1 | 33.4 ± 16
